# Experimental data from PubChem BioAssay (Tox21).
# Values without a mark were called inactive. Results filed as inconclusive are left out. Where a call stands in place of a potency, no number is given. Calls of active or inactive are those of the source. Unless noted, calls come from the whole dose curve; as a rule, active = well fitted curve in the direction sought with a large enough effect in the repeat runs; inconclusive = weak or mixed curves; inactive = no such curve, though single readings can be large; an effect the other way counts as inactive or inconclusive.
# Key:
# [1] = qHTS assay to identify small molecule agonists of the estrogen receptor alpha (ER-alpha) signaling pathway in the presence of an antagonist - cell viability counter screen (AID 1259386);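 note: cells exposed to compounds for 22 h at 37 °C before the viability read; nearly all actives have a fitted effect of over 30% in size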; note: potency is the fitted concentration of half-maximal effect
# How it was run: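 In this counter screen, compound effects on VM7Luc4E2 viability were tested in the presence of the antagonist ICI-182,780 at 10.0nM final. Compounds were dosed at 15 concentrations, exposure lasted 22hr, and the CellTiter-Fluor signal was read.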
# [2] = target: Progesterone receptor (Homo sapiens) (UniProt P06401); assay: qHTS assay to identify small molecule agonists of the progesterone receptor (PR) signaling pathway (AID 1346784; calls by dose curve; note: nearly all actives have a fitted effect of over 30% in size)
# Sequence of Progesterone receptor (Homo sapiens) (P06401 whole entry, looked up): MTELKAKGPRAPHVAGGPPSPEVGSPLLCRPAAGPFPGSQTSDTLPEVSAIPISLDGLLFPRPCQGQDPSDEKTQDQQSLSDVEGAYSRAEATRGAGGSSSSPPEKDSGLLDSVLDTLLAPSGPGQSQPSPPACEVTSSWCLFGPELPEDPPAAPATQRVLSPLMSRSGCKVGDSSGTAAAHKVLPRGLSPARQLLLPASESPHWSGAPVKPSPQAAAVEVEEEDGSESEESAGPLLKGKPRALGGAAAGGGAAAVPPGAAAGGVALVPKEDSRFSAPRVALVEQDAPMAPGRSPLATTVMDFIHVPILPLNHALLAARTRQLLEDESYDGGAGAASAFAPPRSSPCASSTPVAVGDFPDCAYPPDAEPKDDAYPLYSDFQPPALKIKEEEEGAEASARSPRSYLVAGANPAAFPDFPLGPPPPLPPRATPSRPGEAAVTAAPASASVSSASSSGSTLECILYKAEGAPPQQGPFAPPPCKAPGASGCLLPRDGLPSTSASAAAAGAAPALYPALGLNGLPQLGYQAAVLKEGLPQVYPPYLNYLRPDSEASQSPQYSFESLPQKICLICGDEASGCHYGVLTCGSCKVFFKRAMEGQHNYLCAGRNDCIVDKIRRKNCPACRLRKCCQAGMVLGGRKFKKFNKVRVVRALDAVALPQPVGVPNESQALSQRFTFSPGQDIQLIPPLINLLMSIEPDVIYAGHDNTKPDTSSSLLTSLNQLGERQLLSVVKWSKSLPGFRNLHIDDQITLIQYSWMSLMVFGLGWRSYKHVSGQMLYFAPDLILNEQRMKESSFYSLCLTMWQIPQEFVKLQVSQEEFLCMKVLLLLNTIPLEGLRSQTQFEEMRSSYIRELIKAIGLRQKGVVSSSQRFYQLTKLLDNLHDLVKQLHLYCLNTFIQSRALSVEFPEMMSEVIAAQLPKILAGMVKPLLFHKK
# How it was run: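 Using charcoal-stripped serum (2%) to limit endogenous steroids, PR-UAS-bla HEK 293T cells received compounds for 16 hr at 37C after 6 hr plating; beta-lactamase FRET fluorescence was recorded following 2 hr substrate loading at room temperature.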
# [3] = qHTS assay to identify small molecule antagonists of the progesterone receptor (PR) signaling pathway - cell viability counter screen (AID 1346798); note: nearly all actives have a fitted effect of over 50% in size; note: potency is the fitted concentration of half-maximal effect
# How it was run: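 ATP content as viability readout: CellTiter-Glo luminescence, 30 min room temperature, in PR-UAS-bla HEK293T cells after 16 hr compound/R5020 treatment at 37C and 5% CO2.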
# [4] = qHTS assay to identify small molecule agonists of the progesterone receptor (PR) signaling pathway - cell viability counter screen (AID 1346799; calls by dose curve; note: nearly all actives have a fitted effect of over 45% in size; note: potency is the fitted concentration of half-maximal effect)
# How it was run: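 Cytotoxicity in PR-bla HEK293T cells: 16 h compound, 37C; CellTiter-Glo added post-FRET read; luminescence after 30 min RT.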
# [5] = qHTS assay to identify small molecule antagonists of the TGF-beta/Smad signaling pathway - cell viability counter screen (AID 1346824); note: nearly all actives have a fitted effect of over 50% in size
# How it was run: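 Cytotoxicity counter-screen run in the same wells as the beta-lactamase Smad reporter read: CellTiter-Glo luminescence after 30 min at room temperature. HEK 293T SBE-bla cells had 5 hr compound exposure at 37 C with TGF-beta1 (0.25 ng/mL stock).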
# [6] = qHTS assay to identify small molecule agonists of the TGF-beta/Smad signaling pathway - cell viability counter screen (AID 1346829); note: top concentration of the series differs between compounds; nearly all actives have a fitted effect of over 45% in size
# How it was run: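 Compound-treated SBE-bla HEK 293T cells (5 hr, 37 C) were assessed for viability with CellTiter-Glo in parallel with the reporter read.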
# [7] = qHTS assay to identify small molecule agonists of the TGF-beta/Smad signaling pathway (AID 1346859; active = well fitted activation curve with a large enough effect in the signal ratio in the repeat runs, not every such curve was filed as active; the % refers to the signal ratio; note: series mostly up to about 77 µM)
# How it was run: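 Stable Smad binding element-beta-lactamase HEK 293T cells; 5 hr compound exposure at 37 C under 5% CO2; 2 hr room-temperature substrate step; fluorescence excited at 405 nm, collected at 460 nm and 530 nm.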
# [8] = Human pregnane X receptor (PXR) small molecule agonists, qHTS cell viability counter screen (AID 1346977); note: nearly all actives have a fitted effect of over 50% in size; note: potency is the fitted concentration of half-maximal effect
# How it was run: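 Readout is CellTiter-Fluor fluorescence from PXR-Luc HepG2 cells. Plated cells rested 5hr, then were treated with compounds for 24hr at 37C and 5% CO2, with reagent present during the last hour.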
# [9] = Caspase-3/7 induction in HepG2 cells by small molecules, qHTS assay (AID 1346978); note: nearly all actives have a fitted effect of over 15% in size
# How it was run: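 Caspase-3/7 induction was measured by Caspase-Glo 3/7 luminescence (30 min, room temperature) after a 17 hr compound exposure of wild-type HepG2 cells seeded at 2,000 per well and pre-incubated 5 hr.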
# [10] = Caspase-3/7 induction in CHO-K1 cells by small molecules, qHTS cell viability counter screen (AID 1346979); note: nearly all actives have a fitted effect of over 35% in size; note: potency is the fitted concentration of half-maximal effect
# How it was run: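 To flag cytotoxic compounds, treated CHO-K1 wild-type cells were given CellTiter-Fluor at 16hr and read fluorescently after 1hr at 37C; the caspase-3/7 luminescence was measured in these same wells.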
# [11] = Caspase-3/7 induction in CHO-K1 cells by small molecules, qHTS assay (AID 1346980); note: nearly all actives have a fitted effect of over 15% in size; note: potency is the fitted concentration of half-maximal effect
# How it was run: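 Luminescent Caspase-Glo 3/7 read (30min, room temperature) quantified apoptosis induction. Cells were wild-type CHO-K1, treated with compound for 17hr at 37 C and 5% CO2.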
# [12] = Caspase-3/7 induction in HepG2 cells by small molecules, qHTS cell viability counter screen (AID 1346981); note: nearly all actives have a fitted effect of over 30% in size; note: potency is the fitted concentration of half-maximal effect
# How it was run: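 In this quantitative HTS counter screen, compounds delivered in DMSO were left on unmodified HepG2 cells for 16 hr at 37 C. Viability was then determined fluorometrically with CellTiter-Fluor, in parallel with caspase-3/7 induction in the same wells.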
# [13] = target: Nuclear receptor subfamily 1 group I member 2 (Homo sapiens) (UniProt O75469); assay: Human pregnane X receptor (PXR) small molecule agonists, qHTS assay (AID 1346982); note: nearly all actives have a fitted effect of over 35% in size; note: potency is the fitted concentration of half-maximal effect
# Sequence of Nuclear receptor subfamily 1 group I member 2 (Homo sapiens) (O75469 whole entry, looked up): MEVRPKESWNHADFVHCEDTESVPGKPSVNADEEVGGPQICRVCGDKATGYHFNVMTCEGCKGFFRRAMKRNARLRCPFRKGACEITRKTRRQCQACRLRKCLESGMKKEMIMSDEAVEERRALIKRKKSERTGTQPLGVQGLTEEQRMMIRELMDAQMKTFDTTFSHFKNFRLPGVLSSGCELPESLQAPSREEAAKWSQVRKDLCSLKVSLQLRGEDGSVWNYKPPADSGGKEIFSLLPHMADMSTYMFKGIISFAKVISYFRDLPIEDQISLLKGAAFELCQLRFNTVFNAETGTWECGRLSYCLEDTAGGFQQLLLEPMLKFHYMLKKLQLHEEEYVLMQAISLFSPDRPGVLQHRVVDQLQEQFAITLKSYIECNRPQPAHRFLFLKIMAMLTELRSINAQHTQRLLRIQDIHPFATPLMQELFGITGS
# How it was run: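 Reporter HepG2 cells expressing PXR-Luc are cultured in charcoal-stripped FBS (5%), treated with compounds for 24 hr at 37 C, and assayed by ONE-Glo luminescence after 30 min at room temperature.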
# [14] = target: Thyrotropin-releasing hormone receptor (Homo sapiens) (UniProt P34981); assay: qHTS assay to identify small molecule antagonists of the thyrotropin-releasing hormone receptor (TRHR) signaling pathway (AID 1346877; active = well fitted inhibition curve with a large enough effect in the repeat runs, not every such curve was filed as active; note: series mostly up to about 51 µM)
# Sequence of Thyrotropin-releasing hormone receptor (Homo sapiens) (P34981 whole entry, looked up): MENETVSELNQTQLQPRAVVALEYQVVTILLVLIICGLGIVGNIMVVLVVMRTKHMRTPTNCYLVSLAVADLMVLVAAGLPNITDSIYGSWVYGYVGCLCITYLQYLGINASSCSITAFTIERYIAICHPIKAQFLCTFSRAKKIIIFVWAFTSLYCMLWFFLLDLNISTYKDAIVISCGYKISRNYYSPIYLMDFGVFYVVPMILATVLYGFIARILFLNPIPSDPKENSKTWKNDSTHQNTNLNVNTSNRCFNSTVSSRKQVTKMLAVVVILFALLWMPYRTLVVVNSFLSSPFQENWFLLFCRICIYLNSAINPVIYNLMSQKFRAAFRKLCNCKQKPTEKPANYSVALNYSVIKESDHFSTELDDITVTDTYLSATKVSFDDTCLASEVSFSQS
# How it was run: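 Kinetic fluorescence (3 min, 1 s resolution) following stimulation with TRH at 1 nM final; HEK293 cells bearing human TRHR; 5 min compound preincubation at RT; concentration-response over 15 points, triplicates.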
# [15] = target: Nuclear receptor subfamily 1 group I member 2 (Rattus norvegicus) (UniProt Q9R1A7); assay: Rat pregnane X receptor (rPXR) activation by small molecules, qHTS assay (AID 1346983); settings: rPXR luciferase reporter cells, One-Glo luminescence, 24 h; max activation: active compounds read high; note: nearly all actives have a fitted effect of over 20% in size
# Sequence of Nuclear receptor subfamily 1 group I member 2 (Rattus norvegicus) (Q9R1A7 whole entry, looked up): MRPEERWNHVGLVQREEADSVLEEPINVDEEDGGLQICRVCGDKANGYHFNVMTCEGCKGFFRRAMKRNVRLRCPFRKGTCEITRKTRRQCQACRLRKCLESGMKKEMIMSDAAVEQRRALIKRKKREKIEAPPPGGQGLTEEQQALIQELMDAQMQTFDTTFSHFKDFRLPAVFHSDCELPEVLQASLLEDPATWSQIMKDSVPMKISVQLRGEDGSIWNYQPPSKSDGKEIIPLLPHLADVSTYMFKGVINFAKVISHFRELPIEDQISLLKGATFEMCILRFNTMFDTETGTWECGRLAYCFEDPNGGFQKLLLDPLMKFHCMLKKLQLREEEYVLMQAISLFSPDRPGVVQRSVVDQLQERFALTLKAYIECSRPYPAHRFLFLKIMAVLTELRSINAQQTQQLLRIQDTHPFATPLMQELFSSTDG
# How it was run: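 Luminescent readout (One-Glo luciferase, 30 min room temperature) followed 24 hr compound treatment at 37 C of rPXR cells plated 2,000 per well and preincubated 5hr; qHTS format with compounds delivered in DMSO.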
# [16] = target: Nuclear receptor subfamily 1 group I member 2 (Homo sapiens) (UniProt O75469); assay: Human pregnane X receptor (PXR) activation by small molecules, qHTS assay (AID 1346985); note: nearly all actives have a fitted effect of over 40% in size; note: potency is the fitted concentration of half-maximal effect
# How it was run: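 DPX-2 cells (HepG2 co-transfected with a PXR response element and a CYP3A4-promoter luciferase construct) were seeded at 2,000 per well, rested 5 hr at 37C, then exposed to DMSO-dissolved compounds for 24 hr. Activation was read as luciferase luminescence.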
# [17] = target: Thyrotropin-releasing hormone receptor (Homo sapiens) (UniProt P34981); assay: qHTS assay to identify small molecule agonists of the thyrotropin-releasing hormone receptor (TRHR) signaling pathway (AID 1346891; calls by dose curve;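 note: HEK293 cells expressing TRHR with calcium dye readout; series mostly up to about 58 µM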)
# How it was run: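 In 1536-format, 1500 TRHR-Hek293 cells per well grew 18 h, took up calcium dye for 2 h at 37 °C, received compound, and were read kinetically; 15-point titrations, triplicates.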
Structure (SMILES),Potency [1],Potency [2],Potency [3],Potency [4],Potency [5],Potency [6],Potency [7],Potency [8],Potency [9],Potency [10],Potency [11],Potency [12],Potency [13],outcome [14],max activation [15] [%],Potency [16],Potency [17]
CCC(C)COC(C)=O (centres undefined),inactive,inactive,inactive,inactive,inactive,inactive,inactive,inactive,inactive,inactive,inactive,inactive,inactive,–,–,–,–
C=C1c2cccc(O)c2C(O)=C2C(=O)[C@]3(O)C(O)=C(C(N)=O)C(=O)[C@@H](N(C)C)[C@@H]3[C@@H](O)[C@H]12,inactive,inactive,inactive,inactive,–,inactive,inactive,inactive,inactive,inactive,inactive,inactive,inactive,inactive,-2.64,inactive,–
CCCCN(CCCC)C(C(N)=O)c1ccc(OC)cc1 (centres undefined),inactive,inactive,inactive,–,inactive,inactive,inactive,inactive,inactive,inactive,inactive,inactive,11.9 µM (active),–,–,–,–
CN1CCCC(CC2c3ccccc3Sc3ccccc32)C1 (centres undefined),inactive,inactive,18.8 µM (active),18.8 µM (active),–,inactive,inactive,29.8 µM (active),–,–,inactive,inactive,inactive,inactive,-1.72,inactive,inactive
Nc1nnc(-c2ccc([N+](=O)[O-])o2)o1,61.1 µM (active),inactive,–,–,inactive,inactive,inactive,27.3 µM (active),inactive,54.5 µM (active),inactive,68.6 µM (active),inactive,–,–,–,–
O=C(OCC(O)CO)c1ccccc1Nc1ccnc2cc(Cl)ccc12 (centres undefined),inactive,inactive,–,–,inactive,inactive,inactive,26.6 µM (active),inactive,–,inactive,inactive,11.9 µM (active),–,-2.2,inactive,inactive
Oc1ccc(Cl)c2cccnc12,inactive,inactive,–,–,inactive,inactive,inactive,–,inactive,6.68 µM (active),6.68 µM (active),inactive,–,inactive,-0.0207,inactive,inactive
CC(=O)[C@H]1[C@H](C#N)C[C@H]2[C@@H]3CC=C4C[C@@H](O)CC[C@]4(C)[C@H]3CC[C@@]21C,inactive,inactive,inactive,inactive,inactive,inactive,–,inactive,–,inactive,inactive,inactive,33.1 µM (active),inactive,–,–,–
C/C=C/C=C/C=O,inactive,inactive,inactive,inactive,inactive,inactive,inactive,inactive,inactive,–,inactive,inactive,inactive,inactive,–,–,inactive
CCC(C)COC(=O)CC(C)C (centres undefined),inactive,inactive,9.69 µM (active),–,inactive,inactive,inactive,inactive,inactive,inactive,inactive,inactive,–,inactive,–,–,–
CN(C(=O)CN(CCO)CC(=O)N(C)C(C)(C)Cc1ccccc1)C(C)(C)Cc1ccccc1,inactive,inactive,inactive,inactive,inactive,inactive,inactive,inactive,inactive,–,inactive,inactive,2.37 µM (active),inactive,–,8.91 µM (active),inactive
